Inconclusive results are not listed. A call without a number means that no potency is given here. Activity calls are given as the source filed them. Calls come from the whole dose curve; as a rule, active = well fitted curve in the direction sought with a large enough effect; inconclusive = small, poorly fitted or top-dose-only effect, or another doubt; inactive = no such curve, though single readings can be large; an effect the other way counts as inactive or inconclusive.
Legend:
[1] = biological target: Cytochrome P450 3A4 (Homo sapiens) (UniProt P08684); assay: qHTS Assay for Inhibitors and Substrates of Cytochrome P450 3A4 (AID 884); conditions: recombinant CYP3A4, Luciferin-PPXE luminescence; series mostly up to 57.1 µM; note: nearly all actives have a fitted effect of over 50% in size; note: potency is the fitted concentration of half-maximal effect
Sequence of Cytochrome P450 3A4 (Homo sapiens) (P08684 whole entry, looked up): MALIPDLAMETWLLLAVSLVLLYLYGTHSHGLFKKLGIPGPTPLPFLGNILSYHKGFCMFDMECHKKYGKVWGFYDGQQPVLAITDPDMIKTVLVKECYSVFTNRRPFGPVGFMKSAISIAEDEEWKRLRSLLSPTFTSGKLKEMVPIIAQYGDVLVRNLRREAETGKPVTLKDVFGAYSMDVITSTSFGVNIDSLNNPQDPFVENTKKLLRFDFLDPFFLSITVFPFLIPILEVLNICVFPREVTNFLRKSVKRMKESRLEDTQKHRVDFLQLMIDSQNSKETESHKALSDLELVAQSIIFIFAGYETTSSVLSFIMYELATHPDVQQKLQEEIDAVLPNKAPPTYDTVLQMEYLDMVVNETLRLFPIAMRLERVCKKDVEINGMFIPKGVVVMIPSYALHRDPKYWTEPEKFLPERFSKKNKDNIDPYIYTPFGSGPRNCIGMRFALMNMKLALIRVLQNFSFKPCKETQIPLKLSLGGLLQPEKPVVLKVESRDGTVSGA
How it was run: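 20 nM human CYP3A4 with 25 uM Luciferin-PPXE (at KM) in 200 mM KPO4, preincubated 10 min with compound; NADPH regeneration started a 60 min RT reaction. Luciferin detected by luminescence, normalized to 57 uM ketoconazole as full inhibition.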

[2] = biological target: Cytochrome P450 3A4 (Homo sapiens) (UniProt P08684); assay: qHTS Assay for Activators of Cytochrome P450 3A4 (AID 885); conditions: recombinant CYP3A4, Luciferin-PPXE luminescence, 60 min; series mostly up to 57.1 µM; note: nearly all actives have a fitted effect of over 65% in size
How it was run: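 Signal was normalized against complete inhibition by 57 uM ketoconazole. The reaction used 20nM CYP3A4 with 25uM Luciferin-PPXE, 10-min compound preincubation and a 60-min NADPH-supported step at RT.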

[3] = biological target: Ubiquitin carboxyl-terminal hydrolase 1 (Homo sapiens) (UniProt O94782); assay: Inhibitors of USP1/UAF1: Pilot qHTS (AID 504865); conditions: purified USP1/UAF1, Ub-rhodamine cleavage fluorescence; series mostly up to 114 µM; note: nearly all actives have a fitted effect of over 35% in size; note: potency is the fitted concentration of half-maximal effect
Sequence of Ubiquitin carboxyl-terminal hydrolase 1 (Homo sapiens) (O94782 whole entry, looked up): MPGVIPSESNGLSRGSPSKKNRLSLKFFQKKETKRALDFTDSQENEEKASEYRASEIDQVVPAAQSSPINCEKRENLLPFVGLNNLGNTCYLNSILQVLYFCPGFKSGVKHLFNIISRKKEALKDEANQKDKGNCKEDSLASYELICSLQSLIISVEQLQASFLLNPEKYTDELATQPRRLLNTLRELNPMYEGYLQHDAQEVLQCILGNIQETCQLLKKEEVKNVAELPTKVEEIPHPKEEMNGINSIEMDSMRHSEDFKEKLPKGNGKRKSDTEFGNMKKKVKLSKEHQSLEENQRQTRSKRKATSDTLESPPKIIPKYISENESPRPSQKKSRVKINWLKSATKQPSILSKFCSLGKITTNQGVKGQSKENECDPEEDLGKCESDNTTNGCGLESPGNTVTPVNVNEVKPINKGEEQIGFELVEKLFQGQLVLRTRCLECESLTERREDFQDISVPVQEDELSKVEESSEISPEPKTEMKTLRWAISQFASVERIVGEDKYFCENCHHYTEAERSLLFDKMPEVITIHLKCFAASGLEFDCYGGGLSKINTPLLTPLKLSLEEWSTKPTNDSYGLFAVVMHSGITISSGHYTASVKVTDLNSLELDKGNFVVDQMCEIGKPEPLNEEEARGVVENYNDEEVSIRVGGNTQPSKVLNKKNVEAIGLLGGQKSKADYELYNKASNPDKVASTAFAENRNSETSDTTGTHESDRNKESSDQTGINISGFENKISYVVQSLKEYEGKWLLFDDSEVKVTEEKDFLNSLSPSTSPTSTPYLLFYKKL
How it was run: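 1nM USP1/UAF1 + cpd, 15 min RT; start w/ Ub-Rho 150nM final; kinetic FL 480/540 nm, 6 reads q60 s. Buffer 50mM HEPES pH 7.8, 0.5mM EDTA, 1mM TCEP, 0.01% Tween-20, 0.1 mg/ml BSA.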

[4] = biological target: DNA dC->dU-editing enzyme APOBEC-3G (Homo sapiens) (UniProt Q9HC16); assay: qHTS for inhibitors of Vif-A3G interactions: Validation (AID 588379); conditions: Vif-A3G protein interaction assay; series mostly up to 46.1 µM; note: potency is the fitted concentration of half-maximal effect
Sequence of DNA dC->dU-editing enzyme APOBEC-3G (Homo sapiens) (Q9HC16 whole entry, looked up): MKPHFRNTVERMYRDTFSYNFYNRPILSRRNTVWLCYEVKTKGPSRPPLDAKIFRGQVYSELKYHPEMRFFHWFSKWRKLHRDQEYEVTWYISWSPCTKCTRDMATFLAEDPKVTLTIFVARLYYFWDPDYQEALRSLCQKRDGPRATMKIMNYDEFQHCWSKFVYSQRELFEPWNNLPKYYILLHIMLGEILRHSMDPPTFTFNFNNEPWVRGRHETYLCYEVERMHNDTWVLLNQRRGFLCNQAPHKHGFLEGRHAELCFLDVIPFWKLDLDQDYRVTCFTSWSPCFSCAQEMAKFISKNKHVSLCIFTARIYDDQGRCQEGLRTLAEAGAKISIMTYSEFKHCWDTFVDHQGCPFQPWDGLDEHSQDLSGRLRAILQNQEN
How it was run: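 HeLa cells stably expressing Vif and A3G-eYFP, 700 cells/well, incubated overnight at 37 deg C, then exposed to compound overnight at 37 deg C. Inhibition of Vif-mediated degradation read as increased yellow fluorescence (Ex 488/Em 500-530) by laser-scanning cytometry.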

[5] = Confirmation and Secondary Assay for Modulators of Hemoglobin Beta Chain Splicing at IVS2 654 locus (AID 910); conditions: HeLa EGFP-654 splicing reporter, GFP fluorescence, 48 h; series mostly up to 46.1 µM;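 note: per-well total GFP intensity by laser scanning cytometry after 2-day treatment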
How it was run: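 HeLa cells stably carrying EGFP interrupted by mutant beta-globin IVS2-654 intron (CMV-driven) were treated with compound for 2 days at 37C; corrected splicing was scored as total peak GFP intensity per well (488 nm excitation, 500-520 nm emission).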

[6] = Confirmation and Secondary Assay for Modulators of Hemoglobin Beta Chain Splicing at IVS2 705 locus (AID 930); conditions: HeLa EGFP-705 splicing reporter, GFP fluorescence, 48 h; series mostly up to 46.1 µM;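 note: HeLa cells stably expressing the EGFP-705 splicing reporter; GFP fluorescence per well restored by corrected splicing of the IVS2-705 intron in EGFP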
How it was run: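 Fluorescence gain (488 nm laser, 500-520 nm PMT) reflects restored correct splicing of a mutant IVS2-705 intron inside EGFP in stably transfected HeLa cells after 2-day compound treatment.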

SMILES | Potency [1] | Potency [2] | Potency [3] | Potency [4] | outcome [5] | outcome [6]
COc1cc2c(C=O)c3c4c(cc(OC)c(OC)c4c2cc1OC)CCN3C | 2 µM (active) | inactive | 22.4 µM (active) | 21.1 µM (active) | – | –
O=C(O)C(S)[C@@H](S)C(=O)O (stereo partly drawn) | inactive | – | inactive | – | inactive | –
O=c1[nH]cnc2c1ncn2C1CC(O)C(CO)O1 (stereo not drawn) | inactive | – | inactive | – | inactive | –
CC1CCC2C(C)(C)C3CC12CC[C@]3(C)O (stereo partly drawn) | inactive | – | inactive | – | inactive | inactive
CCC(=O)O[C@H]1C(O[C@@H]2C(C)[C@H](O[C@H]3C[C@@](C)(OC)C(O)C(C)O3)C(C)C(=O)OC(CC)[C@@](C)(O)C(O)[C@H](C)C(=O)C(C)C[C@]2(C)O)OC(C)CC1N(C)C (stereo partly drawn) | 0.631 µM (active) | inactive | 20 µM (active) | – | inactive | –
C=C1C(=O)C23C(O)C1CCC2[C@]12COC3(O)C(O)C1C(C)(C)CC[C@H]2O (stereo partly drawn) | inactive | – | inactive | – | inactive | –
C=C1c2cccc(O)c2C(O)=C2C(=O)[C@]3(O)C(O)=C(C(N)=O)C(=O)C(N(C)C)C3C(O)C12 (stereo partly drawn) | inactive | – | 39.8 µM (active) | – | inactive | –
CC1(C)CC[C@]2(C(=O)O)CC[C@@]3(C)C(=CCC4[C@@]5(C)CCC(O)C(C)(C)C5CC[C@@]43C)C2C1 (stereo partly drawn) | inactive | – | inactive | – | inactive | inactive
NC(=O)c1ccc[n+]([C@@H]2OC(COP(=O)([O-])OP(=O)(O)OCC3OC(n4cnc5c(N)ncnc54)C(O)C3O)C(O)C2O)c1 (stereo partly drawn) | inactive | – | inactive | – | inactive | inactive
COc1ccc2c(c1OC)C(Cc1ccccc1)N1CCc3cc4c(cc3C1=C2)OCO4 (stereo not drawn) | 0.199 µM (active) | inactive | 39.8 µM (active) | – | – | –
COc1cc2c(C)c3c4c(cc(OC)c(OC)c4c2cc1OC)CCN3C | 15.8 µM (active) | inactive | 25.1 µM (active) | – | – | –
C[C@H]1[C@H]2CC[C@H]3C4CC=C5C[C@@H](N(C)C)CC[C@]5(C)C4CC[C@]23CN1C (stereo partly drawn) | inactive | – | inactive | – | – | –
OCC(O)C(O)C(O)C(O)C(O)CO (stereo not drawn) | inactive | – | inactive | – | inactive | inactive
C=C1C(=O)OC2C[C@@]3(C)CCCC(C)C3=CC12 (stereo partly drawn) | 7.94 µM (active) | inactive | inactive | – | inactive | inactive
Nc1ncnc2c1[nH]c(=O)n2C1CC(O)C(CO)O1 (stereo not drawn) | inactive | – | inactive | – | inactive | –
COc1cc(OC)c2c(c1)OC(c1ccccc1)CC2=O (stereo not drawn) | 12.6 µM (active) | inactive | inactive | – | – | –
COc1ccc2cc1Oc1ccc(cc1)CC1c3cc(c(OC)cc3CCN1C)Oc1c(OC)c(OC)cc3c1C(C2)N(C)CC3 (stereo not drawn) | inactive | – | inactive | – | inactive | inactive
OC[C@H]1O[C@@H](OC[C@H]2O[C@@H](O)[C@H](O)[C@@H](O)[C@@H]2O)[C@H](O)[C@@H](O)[C@@H]1O | inactive | – | inactive | – | – | –
CC1(C)C=Cc2c(cc3occ(-c4ccc5c(c4)OCO5)c(=O)c3c2O)O1 | 25.1 µM (active) | inactive | inactive | – | inactive | inactive
CC(=O)OCC(=O)[C@@]1(O)CCC2C3CCC4=CC(=O)CC[C@]4(C)C3C(=O)C[C@]21C (stereo partly drawn) | inactive | – | inactive | – | – | –
O[N+]1=CC=CCC1=S.On1ccccc1=S.[Zn] | inactive | – | inactive | – | inactive | inactive
NC(N)=N/N=C\c1c(Cl)cccc1Cl | inactive | – | inactive | – | inactive | inactive
CC1CC[C@@]23CCC4(C)[C@@]5(C)CCC6C(C)(C)C(=O)CC[C@@]6(C)C5C=C[C@@]4(OC2=O)C3C1C (stereo partly drawn) | inactive | – | inactive | – | inactive | inactive
COc1cc2c(C(=O)c3ccccc3)c3c4c(cc(OC)c(OC)c4c2cc1OC)CCN3C | 1.26 µM (active) | inactive | 25.1 µM (active) | – | – | –
C=C1CCC2C(CC2(C)C)C(=O)CCC1O (stereo not drawn) | 2 µM (active) | inactive | inactive | – | inactive | –
CC(=O)c1ccc[nH]1 | inactive | – | inactive | – | inactive | inactive
CC(=O)OC1CC(OC(C)=O)[C@]2(C)C(CC(OC(C)=O)[C@@]3(C)C4=CC(=O)OC(c5ccoc5)[C@]4(C)CCC32)C1(C)C (stereo partly drawn) | 10 µM (active) | inactive | inactive | – | inactive | inactive
COc1c2ccoc2c(OC)c2oc(=O)ccc12 | 2 µM (active) | inactive | inactive | – | inactive | inactive
COc1ccc2c(=O)ccoc2c1 | inactive | – | inactive | – | inactive | –
Cc1onc(-c2c(Cl)cccc2Cl)c1C(=O)NC1C(=O)N2C1SC(C)(C)C2C(=O)O (stereo not drawn) | inactive | – | inactive | – | inactive | inactive

Source: PubChem BioAssay (NCATS)
